# Results as given in PubChem BioAssay.
# Unmarked numbers belong to inactive results. For part of these data: Entries with a potency or affinity are not part of this list. Activity calls are given as the source filed them. Unless noted, no rule for the calls is given here.
# Experiments:
# [1] = antimalarial activity against Dd2 strain (AID 2302;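 active = growth inhibition above 50% at the single 2 µM test dose, taken to imply half-maximal potency below 2 µM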;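 also: 0% = DMSO untreated growth and 100% = chloroquine plus artemisinin killed control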); settings: P. falciparum Dd2 in RBCs, LDH growth readout, 72 h; at 2 µM; stronger effect = higher value
# [2] = HepG2 cytotoxicity, primary screen, cytotoxicity control for P. falciparum antimalarial project, cell-based, ATP luminescence (AID 2303;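 active = inhibition above 50%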;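 also: 0% = DMSO wells and 100% = digitonin-killed cells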); settings: HepG2 viability, 24-48 h, at 10 µM, stronger effect = higher value
# [3] = biological target: L-lactate dehydrogenase (Plasmodium falciparum (isolate CDC / Honduras)) (UniProt Q27743); experiment: PfLDH activity inhibition – cell lysate, 3D7 strain, counter-screen for P. falciparum growth inhibition project (AID 2304);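 also: 0% = vehicle and 100% = reference inhibitor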; settings: P. falciparum 3D7 crude extract, LDH APAD/NBT absorbance; at 2 µM; stronger effect = higher value
# [4] = inhibition of 3D7 malaria parasite growth – strain 3D7 (AID 2306);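 also: 0% = DMSO wells and 100% = chloroquine plus artemisinin control wells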; settings: P. falciparum 3D7 erythrocytic growth, LDH absorbance, 72 h; at 2 µM; stronger effect = higher value
# [5] = biological target: Calcium-dependent protein kinase 1 (Plasmodium falciparum (isolate 3D7)) (UniProt P62344); experiment: PfCDPK1 kinase inhibitors, biochemical, TCAMS library (AID 1159585; cut-off not given, nearly all actives have IC50 up to about 0.98 µM;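 also: inhibitors leave more ATP so luminescence rises with inhibition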); settings: recombinant PfCDPK1, Kinase-Glo ATP depletion luminescence
# [6] = biological target: Plasmodium falciparum protein kinase 6 (PK6, PF3D7_1337100) (UniProt Q8IDW1); experiment: PfPK6 kinase inhibitors, biochemical, TCAMS library (AID 1159586); settings: recombinant PfPK6, Kinase-Glo ATP depletion luminescence
# [7] = biological target: Protein kinase 7 (PK7), Plasmodium falciparum 3D7 (PF3D7_0213400) (UniProt Q7YTF7); experiment: inhibition of Plasmodium PK7 catalytic activity – biochemical, TCAMS antimalarial set, Kinase-Glo luminescence (AID 1159587); settings: recombinant PfPK7, Kinase-Glo ATP depletion luminescence
# [8] = biological target: Calcium-dependent protein kinase 4 (Plasmodium falciparum (isolate 3D7)) (UniProt Q8IBS5); experiment: PfCDPK4 kinase inhibitors, biochemical, TCAMS library (AID 1159588; cut-off not given, nearly all actives have IC50 up to about 0.91 µM); settings: recombinant PfCDPK4, Kinase-Glo ATP depletion luminescence
# Calcium-dependent protein kinase 4 (Plasmodium falciparum (isolate 3D7)), sequence (Q8IBS5 whole entry, looked up): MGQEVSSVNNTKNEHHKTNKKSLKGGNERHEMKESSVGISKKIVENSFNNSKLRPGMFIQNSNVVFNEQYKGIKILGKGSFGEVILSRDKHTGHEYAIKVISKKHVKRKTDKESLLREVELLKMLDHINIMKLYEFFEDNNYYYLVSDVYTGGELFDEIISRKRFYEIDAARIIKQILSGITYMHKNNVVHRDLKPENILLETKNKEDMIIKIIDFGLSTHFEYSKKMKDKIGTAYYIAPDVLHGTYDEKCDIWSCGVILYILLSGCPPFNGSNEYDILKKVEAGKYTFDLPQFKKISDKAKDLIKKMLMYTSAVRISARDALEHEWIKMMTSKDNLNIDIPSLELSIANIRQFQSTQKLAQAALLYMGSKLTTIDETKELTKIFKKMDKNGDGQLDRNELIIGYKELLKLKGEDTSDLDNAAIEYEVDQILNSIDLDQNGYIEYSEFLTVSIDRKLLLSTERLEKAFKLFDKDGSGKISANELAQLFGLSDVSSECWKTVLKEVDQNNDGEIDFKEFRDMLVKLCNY
# Protein kinase 7 (PK7), Plasmodium falciparum 3D7 (PF3D7_0213400), sequence (Q7YTF7 1-343): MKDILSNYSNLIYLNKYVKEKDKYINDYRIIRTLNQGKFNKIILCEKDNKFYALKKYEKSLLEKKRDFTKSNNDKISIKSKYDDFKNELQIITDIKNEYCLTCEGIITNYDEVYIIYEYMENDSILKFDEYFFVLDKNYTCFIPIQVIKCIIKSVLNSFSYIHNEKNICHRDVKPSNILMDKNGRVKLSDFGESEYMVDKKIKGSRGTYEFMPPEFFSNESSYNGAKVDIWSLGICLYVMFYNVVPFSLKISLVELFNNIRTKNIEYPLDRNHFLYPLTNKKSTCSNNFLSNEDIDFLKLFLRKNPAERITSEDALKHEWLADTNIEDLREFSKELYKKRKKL
# Calcium-dependent protein kinase 1 (Plasmodium falciparum (isolate 3D7)), sequence (P62344 whole entry, looked up): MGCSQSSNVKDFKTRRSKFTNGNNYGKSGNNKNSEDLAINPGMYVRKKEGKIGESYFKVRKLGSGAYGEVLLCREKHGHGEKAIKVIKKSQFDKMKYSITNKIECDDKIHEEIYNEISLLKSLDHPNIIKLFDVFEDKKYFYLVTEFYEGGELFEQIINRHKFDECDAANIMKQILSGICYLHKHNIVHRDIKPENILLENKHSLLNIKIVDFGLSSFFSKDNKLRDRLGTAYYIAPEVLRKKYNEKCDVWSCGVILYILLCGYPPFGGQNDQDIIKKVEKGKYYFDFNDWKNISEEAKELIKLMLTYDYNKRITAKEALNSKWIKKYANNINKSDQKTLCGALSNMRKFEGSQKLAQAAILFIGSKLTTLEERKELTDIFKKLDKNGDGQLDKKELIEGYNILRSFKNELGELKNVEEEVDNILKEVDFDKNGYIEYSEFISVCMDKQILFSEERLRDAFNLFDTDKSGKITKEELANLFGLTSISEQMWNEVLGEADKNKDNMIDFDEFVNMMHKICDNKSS
# L-lactate dehydrogenase (Plasmodium falciparum (isolate CDC / Honduras)), sequence (Q27743 whole entry, looked up): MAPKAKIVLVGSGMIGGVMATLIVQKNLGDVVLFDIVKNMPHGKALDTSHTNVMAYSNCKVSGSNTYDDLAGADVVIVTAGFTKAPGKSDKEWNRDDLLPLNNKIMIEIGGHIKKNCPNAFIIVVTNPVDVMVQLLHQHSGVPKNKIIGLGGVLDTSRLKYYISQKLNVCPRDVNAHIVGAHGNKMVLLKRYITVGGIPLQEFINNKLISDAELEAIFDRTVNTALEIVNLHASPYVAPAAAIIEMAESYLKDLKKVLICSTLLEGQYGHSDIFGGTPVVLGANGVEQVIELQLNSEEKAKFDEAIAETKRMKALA
# Plasmodium falciparum protein kinase 6 (PK6, PF3D7_1337100), sequence (Q8IDW1 1-305): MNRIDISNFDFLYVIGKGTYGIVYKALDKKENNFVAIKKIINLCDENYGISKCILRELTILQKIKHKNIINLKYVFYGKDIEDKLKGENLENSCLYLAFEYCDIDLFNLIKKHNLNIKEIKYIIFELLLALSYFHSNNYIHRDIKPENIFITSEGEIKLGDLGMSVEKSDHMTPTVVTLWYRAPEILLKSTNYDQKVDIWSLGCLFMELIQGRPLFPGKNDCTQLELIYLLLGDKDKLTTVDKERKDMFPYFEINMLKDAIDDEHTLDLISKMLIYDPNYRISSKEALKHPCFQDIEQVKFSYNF
Structure (SMILES),growth inhibition [1],inhibition [2],inhibition [3],growth inhibition [4],outcome [5],outcome [6],outcome [7],outcome [8]
CC(=O)c1ccc2nc[nH]c(=O)c2c1,99% (active),79% (active),-1%,96% (active),inactive,inactive,inactive,inactive
CN1CCCC(COc2cc3c(cc2Br)CCN3C(=O)Nc2ccc(-c3ccncc3)c(Cl)c2)C1 (stereo not drawn),96% (active),99% (active),-2%,100% (active),inactive,inactive,inactive,inactive
Cc1ccc2[nH]c(C)c(Br)c(=O)c2c1,84% (active),-4%,-5%,95% (active),inactive,inactive,inactive,inactive
OC(CNc1ccnc(Nc2cccc(Cl)c2)n1)c1cccc(F)c1 (stereo not drawn),29%,16%,3%,90% (active),inactive,inactive,inactive,inactive
Cc1cc(NC(=O)Nc2cccc(Cl)c2Cl)c2ccccc2n1,25%,-5%,1%,96% (active),inactive,inactive,inactive,inactive
CC(C)(C)c1ccc2oc(=O)n(C3CCN(C(=O)c4ccc([N+](=O)[O-])o4)CC3)c2c1,87% (active),-8%,-2%,94% (active),inactive,inactive,inactive,inactive
O=C(NCCCCCN1CCC(c2c[nH]c3ccccc23)C1)Nc1ccc(Cl)c(Cl)c1 (stereo not drawn),19%,28%,1%,95% (active),inactive,inactive,inactive,inactive
CCn1c(-c2nonc2N)nc2c(-c3cccc(NC(=O)Nc4cccc(OC)c4)c3)ncc(OCCCN)c21,69% (active),1%,4%,92% (active),inactive,inactive,inactive,inactive
Oc1ccc(CNCCCCCCNCCc2ccc(Cl)cc2)cc1O,7%,2%,2%,94% (active),inactive,inactive,inactive,inactive
O=C(Nc1cc(Cl)ccc1O)c1cc(-c2ccccc2O)no1,79% (active),-7%,2%,95% (active),inactive,inactive,inactive,inactive
CC(C)(C)C1CCC(CC2=C(C(=O)O)c3ccccc3C2=O)CC1 (stereo not drawn),56% (active),-4%,-1%,91% (active),inactive,inactive,inactive,inactive
Cc1ccc(C=C2SC(=Nc3ccccc3)NC2=O)c(C)c1,90% (active),1%,-2%,93% (active),inactive,inactive,inactive,inactive
Cc1ccc(NC(=O)c2ccc3nccnc3c2)cc1OC1CCN(Cc2ccc(F)cc2)CC1,24%,16%,4%,87% (active),inactive,inactive,inactive,inactive
Cc1ccc(F)c(NC(=O)c2c(-c3c(F)cccc3Cl)noc2C)c1,18%,13%,0%,90% (active),inactive,inactive,inactive,inactive
Cc1ccc(Cn2c(N3CCC(C(=O)NCc4ccccn4)CC3)nc3ccccc32)cc1,99% (active),-8%,8%,100% (active),inactive,inactive,inactive,inactive
Cc1nc(-c2cccc(C(=O)N(Cc3cncn3Cc3cccc(C(F)(F)F)c3)CC3CC3)c2)cs1,17%,7%,4%,97% (active),inactive,inactive,inactive,inactive
COc1cc(-c2nnc(SCC(=O)Nc3cc(C)on3)n2C)cc(OC)c1O,2%,2%,5%,89% (active),inactive,inactive,inactive,inactive
CC(=O)Nc1ccc2[nH]cc(C3CCN(CC4CCC(NC(=O)/C=C/c5ccccc5Cl)CC4)CC3)c2n1 (stereo not drawn),79% (active),16%,-1%,101% (active),inactive,inactive,inactive,inactive
Cc1[nH]c(CNCCCNc2cc(=O)c3ccccc3[nH]2)c(Br)c1Br,47%,-3%,4%,91% (active),inactive,inactive,inactive,inactive
CCOc1ccc(C2CCN(CCCCNC(=O)c3ccc(NC(=O)c4ccc(Cl)cc4)cc3)CC2)c(Cl)c1,96% (active),32%,-2%,101% (active),inactive,inactive,inactive,inactive
COc1cc2nc(NCCn3nc(C)cc3C)nc(NCCc3ccccc3)c2cc1OC,100% (active),28%,-3%,103% (active),inactive,inactive,inactive,inactive
